PubChem BioAssay
Active and inactive are the calls of the source.

What was measured:
[1] = optical density shifts of acrAB sulA E. coli – strain DRC41, OD650, 48 h, E. coli filamentation inducer project, primary screen (AID 1152); details: higher = more signal, called active from +8 up or from −8 down;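 note: E. coli MC1000 strain DRC41 lacking acrAB efflux pump and sulA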
[2] = probe aLefty1 binding on compound microarray – biochemical, small-molecule microarray, 635/667 nm fluorescence, primary screen (AID 1153); details: higher = more signal;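 note: score merges spot fluorescence with signal-to-noise ratio from the scanned slide images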
[3] = plasmodial surface anion channel blockers, osmotic lysis – cell-based, P. falciparum Indochina, OD700, 1 h, primary screen (AID 1154); details: P. falciparum Indochina infected RBC osmotic lysis, higher = more signal, called active from +8 up or from −8 down
[4] = plasmodial surface anion channel blockers, osmotic lysis – cell-based, P. falciparum Indochina, OD700, 2 h, primary screen (AID 1155);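 note: lysis reports solute entry through the parasite surface anion channel PSAC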; details: P. falciparum Indochina infected erythrocytes, higher = more signal, called active from +8 up or from −8 down
[5] = changes in parasitized red cell lysis, either direction – P. falciparum Indochina, OD700, 3 h, PSAC antagonist project, primary screen (AID 1156); details: P. falciparum-infected erythrocytes, osmotic lysis, higher = more signal, called active from +8 up or from −8 down
[6] = plasmodial surface anion channel blockers, osmotic lysis – cell-based, P. falciparum Indochina, OD700, 18 h, primary screen (AID 1157); details: P. falciparum Indochina infected erythrocytes, osmotic lysis OD700, 18 h; higher = more signal, called active from +8 up or from −8 down
[7] = S6 kinase pathway phospho-S6 level changes – cell-based, A549, cytoblot, luminescence, serum-stimulated, primary screen (AID 1158); details: 5 h, higher = more signal;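 note: serum-stimulated A549 lung adenocarcinoma cells; signal is phosphorylated S6 detected by cytoblot immunostaining with HRP secondary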
[8] = target: NADPH oxidase 2 (Homo sapiens) (UniProt P04839); experiment: compounds shifting NOX2 Amplex Red fluorescence – cell-based, HEK293-NOX2, PMA-stimulated, NOX inhibitor project, primary screen (AID 1159); details: 45 min, higher = more signal, called active from +8 up or from −8 down; note: test concentration not given here
[9] = target: NADPH oxidase 4 (Homo sapiens) (UniProt Q9NPH5); experiment: compounds shifting NOX4 Amplex Red fluorescence – cell-based, HEK293-NOX4, tetracycline-induced, NOX inhibitor project, primary screen (AID 1160); details: HEK293-NOX4, Amplex Red H2O2 fluorescence, 45 min; higher = more signal, called active from +8 up or from −8 down
[10] = target: NADPH oxidase 5 (Homo sapiens) (UniProt Q96PH1); experiment: compounds shifting NOX5 Amplex Red fluorescence – cell-based, HEK293-NOX5, NOX inhibitor project, primary screen (AID 1161); details: HEK293-NOX5, ionomycin, 45 min, higher = more signal
Chain of NADPH oxidase 5 (Homo sapiens) (Q96PH1 whole entry, looked up): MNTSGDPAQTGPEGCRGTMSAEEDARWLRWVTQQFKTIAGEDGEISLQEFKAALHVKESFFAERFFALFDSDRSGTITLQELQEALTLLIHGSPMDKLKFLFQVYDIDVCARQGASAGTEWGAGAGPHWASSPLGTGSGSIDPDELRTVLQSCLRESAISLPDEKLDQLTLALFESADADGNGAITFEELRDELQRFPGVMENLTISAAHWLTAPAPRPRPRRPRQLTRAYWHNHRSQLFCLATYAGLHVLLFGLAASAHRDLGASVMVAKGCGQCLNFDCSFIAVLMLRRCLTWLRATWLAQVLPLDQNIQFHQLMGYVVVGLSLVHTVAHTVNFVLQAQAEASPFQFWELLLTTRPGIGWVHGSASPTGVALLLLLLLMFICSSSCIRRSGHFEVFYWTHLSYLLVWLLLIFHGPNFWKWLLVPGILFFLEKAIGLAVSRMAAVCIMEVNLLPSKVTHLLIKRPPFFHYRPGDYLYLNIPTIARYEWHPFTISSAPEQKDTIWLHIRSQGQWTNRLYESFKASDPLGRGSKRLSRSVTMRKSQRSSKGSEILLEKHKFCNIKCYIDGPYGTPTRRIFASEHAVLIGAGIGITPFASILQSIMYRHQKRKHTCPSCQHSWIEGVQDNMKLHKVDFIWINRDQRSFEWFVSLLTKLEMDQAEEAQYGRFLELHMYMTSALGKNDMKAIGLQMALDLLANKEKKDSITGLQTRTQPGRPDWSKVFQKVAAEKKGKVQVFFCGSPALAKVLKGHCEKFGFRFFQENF

Chain of NADPH oxidase 4 (Homo sapiens) (Q9NPH5 whole entry, looked up): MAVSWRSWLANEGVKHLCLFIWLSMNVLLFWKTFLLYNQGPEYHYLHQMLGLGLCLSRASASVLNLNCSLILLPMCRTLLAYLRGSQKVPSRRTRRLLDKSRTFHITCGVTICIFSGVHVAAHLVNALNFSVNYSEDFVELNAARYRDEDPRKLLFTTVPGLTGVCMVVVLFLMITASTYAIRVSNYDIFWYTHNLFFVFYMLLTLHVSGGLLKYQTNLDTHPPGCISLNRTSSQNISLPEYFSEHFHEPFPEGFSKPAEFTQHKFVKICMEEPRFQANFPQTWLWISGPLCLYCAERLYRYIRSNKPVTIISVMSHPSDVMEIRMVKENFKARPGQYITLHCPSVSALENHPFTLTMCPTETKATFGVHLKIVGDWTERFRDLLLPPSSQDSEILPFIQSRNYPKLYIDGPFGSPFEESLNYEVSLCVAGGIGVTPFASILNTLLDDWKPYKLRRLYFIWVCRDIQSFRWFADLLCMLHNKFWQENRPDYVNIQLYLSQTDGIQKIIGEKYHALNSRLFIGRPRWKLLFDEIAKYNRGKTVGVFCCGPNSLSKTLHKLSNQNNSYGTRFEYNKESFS
Chain of NADPH oxidase 2 (Homo sapiens) (P04839 whole entry, looked up): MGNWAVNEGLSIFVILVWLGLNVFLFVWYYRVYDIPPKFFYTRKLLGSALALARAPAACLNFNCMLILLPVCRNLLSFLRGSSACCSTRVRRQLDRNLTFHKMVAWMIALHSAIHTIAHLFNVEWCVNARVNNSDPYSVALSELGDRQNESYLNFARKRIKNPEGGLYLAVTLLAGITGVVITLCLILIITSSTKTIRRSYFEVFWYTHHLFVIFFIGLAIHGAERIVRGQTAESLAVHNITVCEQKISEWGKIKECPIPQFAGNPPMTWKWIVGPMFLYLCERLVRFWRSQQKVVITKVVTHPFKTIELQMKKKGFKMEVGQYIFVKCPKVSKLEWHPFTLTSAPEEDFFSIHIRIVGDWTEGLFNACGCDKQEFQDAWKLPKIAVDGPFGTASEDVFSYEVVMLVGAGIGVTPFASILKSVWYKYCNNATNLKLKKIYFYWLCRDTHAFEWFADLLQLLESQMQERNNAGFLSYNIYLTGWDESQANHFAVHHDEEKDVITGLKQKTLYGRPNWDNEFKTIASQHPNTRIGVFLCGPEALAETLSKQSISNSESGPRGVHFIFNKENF

Compound | z-score [1] | composite z-score [2] | z-score [3] | z-score [4] | z-score [5] | z-score [6] | z-score [7] | z-score [8] | z-score [9] | z-score [10]
COc1ccc(C(=O)Nc2ccc(CN3C(=O)[C@@]4(O[C@@H](CC(=O)N5CCC[C@H]5CO)[C@H]([Si](C)(C)c5ccc(OC)cc5)[C@H]4C)c4ccccc43)cc2)cc1 | 0.482 (inactive) | 0.138 | 5.52 (inactive) | 1.06 (inactive) | 0.146 (inactive) | 0.77 (inactive) | 0.363 | 1.21 (inactive) | 1.23 (inactive) | 4.5
CCCCCN1CC=CC23O[C@@H]4/C=C\CCCOC(=O)C4[C@H]2C(=O)N(C(CO)C(C)C)[C@@H]3C1=O (stereo not given in full) | 1.52 (inactive) | -0.113 | 0.724 (inactive) | 0.264 (inactive) | 0.29 (inactive) | 0.0866 (inactive) | 0.0595 | 1.59 (inactive) | 0.481 (inactive) | 2.17
COc1ccc([Si](C)(C)[C@H]2[C@H](CC(=O)N3Cc4ccccc4C[C@H]3CO)O[C@@]3(C(=O)N(Cc4ccc(N5CCC5=O)cc4)c4ccccc43)[C@@H]2C)cc1 | 0.97 (inactive) | 0.874 | 6.86 (inactive) | 1.45 (inactive) | 1.46 (inactive) | 1.11 (inactive) | 0.414 | -0.241 (inactive) | 0.465 (inactive) | -1.64
CCCCCCC#C[Si](O[C@H](c1ccccc1)c1cn([C@H](CO)Cc2ccccc2)nn1)(C(C)C)C(C)C | 2.03 (inactive) | -0.217 | 0.704 (inactive) | 0.268 (inactive) | -0.55 (inactive) | 0.602 (inactive) | 0.447 | -1.25 (inactive) | -0.227 (inactive) | -2.2
C=CCOC(=O)[C@H]1[C@@H]2C(=O)O[C@@H](c3ccccc3)[C@@H](c3ccccc3)N2[C@@H](c2ccc(OCCOC(=O)[C@@H]3C[C@@H]4C(=O)N5CCC[C@H]5C(=O)N4[C@@H]3c3cccc(OCCO)c3)cc2)[C@]12C(=O)Nc1ccccc12 | -0.152 (inactive) | 0.603 | 3.47 (inactive) | 1.16 (inactive) | 3.5 (inactive) | 0.671 (inactive) | 0.605 | 2.26 (inactive) | 0.917 (inactive) | 0.15
C=CCNC(=O)[C@@H]1[C@H]2C(=O)O[C@H](c3ccccc3)[C@H](c3ccccc3)N2[C@H](c2ccccc2OCCO)[C@@]12C(=O)N(C(=O)OCCOC)c1ccc(C#CCNC(N)=O)cc12 | -0.302 (inactive) | 0.395 | 3.09 (inactive) | 0.483 (inactive) | 1.3 (inactive) | 0.466 (inactive) | 0.425 | 1.77 (inactive) | 1.54 (inactive) | -0.131
COc1ccc(CCNC(=O)[C@@]2(Sc3ccc(C)cc3)CC(=O)N(C3CCCCC3)[C@@H]2c2ccc(CO)cc2I)cc1 | -0.0948 (inactive) | 0.0889 | 2.91 (inactive) | 0.547 (inactive) | -0.325 (inactive) | 0.252 (inactive) | -0.012 | 0.573 (inactive) | 0.672 (inactive) | 2.1
CCOC(=O)C1=CCC(c2ccc(C)cc2)N(S(=O)(=O)c2ccc(C)cc2)C1 (stereo not given) | -0.792 (inactive) | 0.174 | 2.05 (inactive) | 0.901 (inactive) | -0.628 (inactive) | 0.509 (inactive) | -0.78 | 0.63 (inactive) | 0.637 (inactive) | 1.17
C=CCOC(=O)[C@@H]1[C@H]2C(=O)O[C@H](c3ccccc3)[C@H](c3ccccc3)N2[C@H](c2ccc(OCCOC(=O)[C@@H]3C[C@@H]4C(=O)N5CCC[C@H]5C(=O)N4[C@@H]3c3ccc(O)cc3)cc2)[C@@]12C(=O)Nc1ccc(I)cc12 | 2.52 (inactive) | 0.365 | 2.19 (inactive) | 0.727 (inactive) | 2.43 (inactive) | -1.31 (inactive) | 3.17 | 1.32 (inactive) | 0.808 (inactive) | 1.69
C[N+](C)(C)CCCC[C@@H]1NC(=O)[C@@H]2C[C@H](C(=O)NCCCCCN)[C@H](c3cccc(OCCO)c3)N2C1=O | -0.272 (inactive) | -0.0412 | 1.85 (inactive) | 0.508 (inactive) | 0.214 (inactive) | 0.129 (inactive) | -0.0726 | 0.79 (inactive) | 0.289 (inactive) | 1.54
CC(C)C(CO)N1C(=O)[C@@H]2[C@H]3C(=O)OCC=C[C@H]3OC23C=CCN(C(C)C)C(=O)[C@@H]13 (stereo not given in full) | 1.4 (inactive) | -0.146 | -0.237 (inactive) | 0.139 (inactive) | 0.333 (inactive) | 0.649 (inactive) | -0.1 | 0.834 (inactive) | 0.457 (inactive) | 1.23
[N-]=[N+]=NCc1ccccc1[C@@H]1OC(c2ccc(OCCCO)cc2)=N[C@]1(CCS(=O)(=O)c1ccccc1)C(=O)NCCN1CCOCC1 | 0.36 (inactive) | 0.461 | 24 (active) | 6.42 (inactive) | 0.854 (inactive) | 0.763 (inactive) | -0.291 | 0.961 (inactive) | 1.92 (inactive) | 2.34
[N-]=[N+]=NCc1ccccc1C[C@]1(C(=O)NCC(O)CO)N=C(c2ccc(OCCCO)cc2)O[C@H]1c1ccccc1 (stereo not given in full) | 0.243 (inactive) | 0.33 | 13.1 (active) | 0.998 (inactive) | -0.593 (inactive) | 0.865 (inactive) | -0.0127 | 2.49 (inactive) | 0.717 (inactive) | -0.632
COCCOC(=O)N1C(=O)[C@@]2(c3cc(C#CCCO)ccc31)[C@H](C(=O)N1CCN(c3ncccn3)CC1)[C@H]1C(=O)O[C@H](c3ccccc3)[C@H](c3ccccc3)N1[C@@H]2c1ccccc1OCCO | 1.21 (inactive) | 0.157 | 2.63 (inactive) | 1.14 (inactive) | 0.288 (inactive) | 0.761 (inactive) | 0.69 | 1.45 (inactive) | 1.29 (inactive) | 0.437
C#CCNC(=O)[C@H](Cc1ccccc1)NC(=O)CCC(=O)O | -0.077 (inactive) | -0.36 | -0.168 (inactive) | 0.748 (inactive) | -0.707 (inactive) | 0.0401 (inactive) | -0.665 | 0.658 (inactive) | -0.198 (inactive) | 0.0788
COc1ccc(C(O)C2C=CC3C(=O)N(c4ccccc4)C(=O)C3N2Nc2ccccc2F)cc1OCc1ccccc1 (stereo not given) | -1 (inactive) | 0.5 | 9.5 (active) | 2.5 (inactive) | 0.361 (inactive) | 1.17 (inactive) | -1.12 | -1.18 (inactive) | -2.79 (inactive) | -1.17
COCCCNC(=O)C1N=C(c2ccc(OCCCO)cc2)N(c2ccccc2)O1 (stereo not given) | 0.768 (inactive) | -0.265 | 18.4 (active) | 2.14 (inactive) | 0.669 (inactive) | 0.325 (inactive) | 0.147 | -3.86 (inactive) | -0.749 (inactive) | -0.819
O=C1c2ccccc2[C@](Cc2ccccc2I)(C(=O)NC2CC2)[C@H](c2ccc(CO)cc2)N1Cc1ccccc1 | -0.102 (inactive) | 0.284 | 5.07 (inactive) | 0.602 (inactive) | 1.67 (inactive) | 0.181 (inactive) | -0.132 | -0.163 (inactive) | -0.127 (inactive) | -0.768
C=CCC(OC(C)=O)[C@@H]1[C@@H](N(Cc2ccc(-c3cccc(C(F)(F)F)c3)o2)C(=O)Cc2ccc(F)cc2)c2cc(OCCCO)ccc2N1C(=O)Cc1ccc(OC)cc1 (stereo not given in full) | 0.29 (inactive) | -0.191 | 2.58 (inactive) | -0.307 (inactive) | -0.876 (inactive) | -0.668 (inactive) | 0.317 | -2.17 (inactive) | 0.269 (inactive) | -0.0149
C=C(/C(=C/C[C@@H](OC(C)=O)c1ccc(OCCO)cc1)c1cnc2ccccc2c1)C(C)C | 1.14 (inactive) | -0.342 | 15.4 (active) | 2.26 (inactive) | 1.79 (inactive) | 0.97 (inactive) | 0.853 | -2.99 (inactive) | -0.926 (inactive) | -2.24
OC([C@@H]1CC(c2ccccc2)=NO1)[C@H]1CC(c2ccccc2)=NO1 (stereo not given in full) | 2.12 (inactive) | 0.139 | 24.6 (active) | 9.43 (active) | 0.291 (inactive) | 1.07 (inactive) | 0.383 | -0.51 (inactive) | -0.0169 (inactive) | 0.357
COC(=O)[C@@]1(Cc2ccc(OC)cc2)[C@H]2c3cc(C(=O)N4CCCC4)n(Cc4ccc(OC)c(OC)c4)c3C[C@H]2CN1C(=O)c1ccccc1 | -1.08 (inactive) | 1.61 | 4.08 (inactive) | 0.81 (inactive) | 1.92 (inactive) | 0.91 (inactive) | 0.0413 | 0.555 (inactive) | 0.235 (inactive) | -3.23
CN(C)CCCC[C@@H]1NC(=O)[C@H]2C[C@@H](C(=O)NCCCCCNC(=O)CS)[C@@H](c3cccc(OCCO)c3)N2C1=O | -0.728 (inactive) | -0.0601 | 2.9 (inactive) | 0.55 (inactive) | -0.744 (inactive) | 0.203 (inactive) | -0.534 | 1.76 (inactive) | 0.749 (inactive) | 1.13
